Source: PubChem
Hits are enriched below; roughly 11% of the tested compounds scored in any of these assays.
IL-1B inflam inh: inflammasome signaling inhibition, IL-1 beta readout; THP-1 LPS/ATP IL-1B secretion, AlphaLISA, 16 h; hits give low values; activity change, % at 57.5 µM; hit rate 4.7% among 360,000; AID 743279; in the data active means activity change below about -50%; inconclusive means mostly about -30% to -49%; further: on the % scale 0 is the no-effect control and ±100 the full control effect
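Secreted IL-1B measured by AlphaLISA bead assay after 16 h compound exposure of THP-1 cells; compounds (final up to 57.5 uM) added 1 h before LPS (250 ng/mL) and ATP (1.25 mM) stimulation; lower signal means less secretion.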
Gal4-VP16 FLuc: Gal4-VP16 reporter inhibition counter-screen. Drosophila S2 Gal4-VP16 UAS-luciferase, luminescence, 20 h. Potency, µM (doses to about 53.6 µM), inactives show at the highest dose activity, negative = inhibition, hits mostly inhibitors. hit rate 3.5% among 310,000. AID 2546;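 further: Gal4-VP16 expression switched on by copper sulfate through the metallothionein promoter; potency means the concentration at half of the fitted maximal effect; on the % scale 0 is the no-effect control and ±100 the full control effect; nearly all actives have a fitted effect of over 50% in size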
RORg inh: inhibitors of mouse ROR gamma transcriptional activity | Drosophila S2 Gal4-RORgamma UAS-luciferase reporter, 20 h | Potency, µM (top dose mostly 53.6 µM), without a hit: top-dose activity change, negative = inhibition, actives largely listed as inhibitors | hit rate 5.4% among 310,000 | AID 2551; further: potency means the concentration at half of the fitted maximal effect; on the % scale 0 is the no-effect control and ±100 the full control effect; nearly all actives have a fitted effect of over 60% in size
Target sequence (P51450 whole entry, looked up, the tested form may be a part): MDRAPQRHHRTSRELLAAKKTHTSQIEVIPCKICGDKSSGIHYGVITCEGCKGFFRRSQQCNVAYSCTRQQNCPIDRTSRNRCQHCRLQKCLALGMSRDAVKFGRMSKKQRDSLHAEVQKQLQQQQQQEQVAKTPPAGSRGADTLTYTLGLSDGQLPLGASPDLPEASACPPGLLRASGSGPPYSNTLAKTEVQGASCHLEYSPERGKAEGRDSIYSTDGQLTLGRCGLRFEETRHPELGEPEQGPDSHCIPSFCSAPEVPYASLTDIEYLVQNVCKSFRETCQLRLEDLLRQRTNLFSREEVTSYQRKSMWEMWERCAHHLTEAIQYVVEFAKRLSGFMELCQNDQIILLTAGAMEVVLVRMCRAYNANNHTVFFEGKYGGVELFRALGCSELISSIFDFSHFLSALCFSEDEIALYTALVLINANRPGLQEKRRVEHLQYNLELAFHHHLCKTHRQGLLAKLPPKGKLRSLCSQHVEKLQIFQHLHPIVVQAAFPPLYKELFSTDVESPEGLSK
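Luminescence from a UAS-regulated Photinus luciferase reporter in stably transfected Drosophila Schneider cells is measured; decreased signal marks ROR gamma inhibition. Fusion expression is induced by 700 uM copper sulfate for 20 hr.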
SW480 rereplic: DNA re-replication induction in SW480 cells; Potency, µM (titrated, usually from 46.1 µM), for inactives: top-dose re-replication activation, usual class: activators; hit rate 1.8% among 340,000; SW480 DNA re-replication, Hoechst DNA content imaging, 48 h; further: potency means the concentration at half of the fitted maximal effect; % of control where 0% means no effect; nearly all actives have a fitted effect of over 55% in size
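Readout is total intensity of Hoechst-stained nuclei, excited at 405 nm and collected at 500-530 nm. Compound treatment lasted 48 hr at 37 C in 5% CO2 before staining.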
MCF10A rerep: DNA re-replication induction in MCF 10a cells | MCF 10A DNA re-replication, Hoechst nuclear intensity, 48 h | Potency, µM (top dose mostly 46.1 µM), for the others: at the highest dose activity, positive = re-replication, actives largely listed as activators | hit rate 2.9% among 350,000; further: potency means the concentration at half of the fitted maximal effect; % of control where 0% means no effect; nearly all actives have a fitted effect of over 50% in size
An asterisk follows results filed as active; [ ] = remark or other dose. Unless noted, the call rests on the fitted dose curve; in most records, active means well fitted curve in the direction sought with a large enough effect; inconclusive means small, poorly fitted or top-dose-only effect, or another doubt; inactive means no such curve, though single readings can be large; an effect the other way counts as inactive or inconclusive.

How did Cc1c(C(=O)N2CCCCC2C)sc2nc3n(c(=O)c12)CCC3 (configuration not stated) do in these assays?
IL-1B inflam inh: 11.2; Gal4-VP16 FLuc: -2.3%; RORg inh: -4.9%; SW480 rereplic: -7.3%; MCF10A rerep: 3.7%

How did CC(C)N1CC(C(=O)Nc2ccc(Cl)cc2Cl)CC1=O (configuration not stated) do in these assays?
IL-1B inflam inh: -11.0

How did COC(=O)[C@]12CCCCC=C1N(CCC1=CCCCC1)C(=O)[C@H](CC(=O)NCCCN1CCCC1=O)C2 do in these assays?
IL-1B inflam inh: 8.0

Results for COc1ccc(-c2cn[nH]c2-c2ccc(OCc3ccc([N+](=O)[O-])cc3)cc2O)cc1 ?
IL-1B inflam inh: -55.6*; Gal4-VP16 FLuc: 2µM*; RORg inh: 2.82µM*; SW480 rereplic: inconclusive; MCF10A rerep: 5.8µM*

How did CCCCn1c(-c2ccc(Cl)c(Cl)c2)nc2cc3[nH]c(=O)c(C(C)C)nc3cc21 do in these assays?
IL-1B inflam inh: 34.7; Gal4-VP16 FLuc: -1.6%; RORg inh: 37.3%; SW480 rereplic: 19.1%; MCF10A rerep: 14.6µM*

What do the screens show for `CCCCn1c(-c2cccc(Br)c2)nc2cc3[nH]c(=O)c(C(C)C)nc3cc21`?
IL-1B inflam inh: -51.6*; Gal4-VP16 FLuc: -1.8%; RORg inh: -13.8%; SW480 rereplic: inconclusive; MCF10A rerep: 18.4µM*

How did Cc1cccc(C)c1OCCNC(=O)C(=O)NCc1ccco1 do in these assays?
IL-1B inflam inh: 47.0; Gal4-VP16 FLuc: 4.9%; RORg inh: 7.2%; SW480 rereplic: 2.91µM*; MCF10A rerep: 2.91µM*

Results for CC(C)c1ccc(NC(=S)Nc2ccc3[nH]c(=O)[nH]c3c2)cc1 ?
IL-1B inflam inh: -1.9; Gal4-VP16 FLuc: inconclusive; RORg inh: inconclusive; SW480 rereplic: -2.0%; MCF10A rerep: 1.5%

Results for CCOc1ccc(NC(=S)c2ccc3ccccc3n2)cc1 ?
IL-1B inflam inh: 15.5; Gal4-VP16 FLuc: inconclusive; RORg inh: 6.31µM*; SW480 rereplic: -10.2%; MCF10A rerep: 0.3%

How did CCCCN(C)CCCNC(=O)C1CCC(CNS(=O)(=O)c2c(C)cc(C)cc2C)CC1 (configuration not stated) do in these assays?
IL-1B inflam inh: 15.9; Gal4-VP16 FLuc: -5.0%; RORg inh: 6.9%; SW480 rereplic: -11.5%; MCF10A rerep: 0.7%

What do the screens show for `COc1ccc(-c2nc3cnc(N4CCOCC4)nc3n(-c3ccc(OC)cc3)c2=O)cc1`?
Gal4-VP16 FLuc: -2.3%; RORg inh: 4.2%

Results for Cc1cccc(NCC(=O)NNC(=S)Nc2ccccc2)c1 ?
IL-1B inflam inh: -5.8; Gal4-VP16 FLuc: inconclusive; RORg inh: 11.2µM*; SW480 rereplic: -7.9%; MCF10A rerep: 2.5%

Results for CCOC(=O)N/N=C/c1c(C)nn(-c2ccccc2Cl)c1Cl ?
IL-1B inflam inh: -9.3; Gal4-VP16 FLuc: inconclusive; RORg inh: inconclusive; SW480 rereplic: 10.0%; MCF10A rerep: 18.4%

Results for COc1cc(OC)cc(-c2sc3ccccc3c(=O)c2I)c1 ?
Gal4-VP16 FLuc: -7.2%; RORg inh: 43.0%

Results for CCc1ccc2nc(NC(=O)c3cc(C)on3)sc2c1 ?
IL-1B inflam inh: 0.9; Gal4-VP16 FLuc: inconclusive; RORg inh: 5.62µM*; SW480 rereplic: 6.51µM*; MCF10A rerep: 6.51µM*

Results for O=C(NC1CCCC1)C(c1ccncc1)N(Cc1ccco1)C(=O)c1ccc(-c2ccccc2)[nH]1 (configuration not stated) ?
IL-1B inflam inh: -104.9*; Gal4-VP16 FLuc: 14.1%[10 µM]; RORg inh: inconclusive; SW480 rereplic: inconclusive; MCF10A rerep: inconclusive

Results for Cc1cc(C(=O)CN2C(=O)C(=O)N(Cc3ccco3)C2=O)c(C)n1CCc1ccccc1 ?
IL-1B inflam inh: 11.4; SW480 rereplic: inconclusive; MCF10A rerep: 4.61µM*
